# Structures can show the parent of a compound that is named as a salt.
# Key:
# Assay in all cases: lowest phenotypically active concentration; higher = less potent
# Conditions in all cases: treatment time: 24 h
# A549-CANX-COX4 = system: A549-CANX-COX4
# Procedure, shortened: (§1)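 Four wells per concentration (0.3, 1, 3 or 9 µM) were treated for 24 h in each of fifteen gene-edited reporter lines from A549, HepG2 and WPMY1 cells, then imaged live. After normalising live-cell features to solvent control wells, deviation was defined as ≥3 of 4 wells lying past the 95th percentile of control Euclidean distances. Reproducibility was defined as a median replicate Pearson correlation above the 95th percentile of non-replicates. Both had to hold for phenotypic activity.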
# A549-TP53BP1-CLTA = system: A549-TP53BP1-CLTA
# Procedure, shortened: as §1
# WPMY1-ACTB-RAB5A = system: WPMY1-ACTB-RAB5A
# Procedure, shortened: as §1
# WPMY1-CANX-COX4 = system: WPMY1-CANX-COX4
# Procedure, shortened: as §1
# WPMY1-TP53BP1-CLTA = system: WPMY1-TP53BP1-CLTA
# Procedure, shortened: as §1
# WPMY1-TUBA1B-RELA = system: WPMY1-TUBA1B-RELA
# Procedure, shortened: as §1
# HepG2-CANX-COX4 = system: HepG2-CANX-COX4
# Procedure, shortened: as §1
# HepG2-GM130-SQSTM1 = system: HepG2-GM130-SQSTM1
# Procedure, shortened: as §1
# HepG2-TUBA1B-RELA = system: HepG2-TUBA1B-RELA
# Procedure, shortened: as §1
# HepG2-TP53BP1-CLTA = system: HepG2-TP53BP1-CLTA
# Procedure, shortened: as §1
smiles,measurement,setting,value
Cc1cccc(C)c1OCC(C)N (stereo not given) [mexiletine],lowest phenotypically active concentration,A549-CANX-COX4,≤ 0.3 µM
same,lowest phenotypically active concentration,A549-TP53BP1-CLTA,≤ 0.3 µM
O=C(O/N=C1\c2ccccc2-c2nc3ccccc3nc21)c1ccco1,lowest phenotypically active concentration,WPMY1-ACTB-RAB5A,9 µM
same,lowest phenotypically active concentration,WPMY1-CANX-COX4,9 µM
same,lowest phenotypically active concentration,WPMY1-TP53BP1-CLTA,9 µM
same,lowest phenotypically active concentration,WPMY1-TUBA1B-RELA,3 µM
N=C(N)NC(=N)NCCc1ccccc1 [phenformin],lowest phenotypically active concentration,A549-CANX-COX4,9 µM
CCOC(=O)N1CCC(=C2c3ccc(Cl)cc3CCc3cccnc32)CC1 [loratadine],lowest phenotypically active concentration,HepG2-CANX-COX4,3 µM
Cc1nc2sccn2c(=O)c1CCN1CCC(=C(c2ccc(F)cc2)c2ccc(F)cc2)CC1 [Ritanserin],lowest phenotypically active concentration,HepG2-GM130-SQSTM1,9 µM
same,lowest phenotypically active concentration,HepG2-TUBA1B-RELA,9 µM
Cc1cccc(CN2CCN(C(c3ccccc3)c3ccc(Cl)cc3)CC2)c1 (stereo not given) [Meclizine dihydrochloride],lowest phenotypically active concentration,HepG2-TUBA1B-RELA,9 µM
Cn1cc(-c2ccc3nnc(Sc4ccc5ncccc5c4)n3n2)cn1,lowest phenotypically active concentration,A549-CANX-COX4,1 µM
same,lowest phenotypically active concentration,A549-TP53BP1-CLTA,1 µM
N=C1NC(=O)/C(=C\c2ccc(O)cc2)S1 [Mirin],lowest phenotypically active concentration,WPMY1-ACTB-RAB5A,9 µM
O=c1c(-c2ccc(O)cc2)coc2cc(O)cc(O)c12 [Genistein],lowest phenotypically active concentration,A549-TP53BP1-CLTA,9 µM
same,lowest phenotypically active concentration,WPMY1-ACTB-RAB5A,9 µM
same,lowest phenotypically active concentration,WPMY1-CANX-COX4,9 µM
same,lowest phenotypically active concentration,WPMY1-TP53BP1-CLTA,9 µM
same,lowest phenotypically active concentration,WPMY1-TUBA1B-RELA,9 µM
CC(C)(C)c1cc(/C=C(\C#N)C(N)=S)cc(C(C)(C)C)c1O,lowest phenotypically active concentration,A549-CANX-COX4,9 µM
same,lowest phenotypically active concentration,A549-TP53BP1-CLTA,9 µM
same,lowest phenotypically active concentration,HepG2-CANX-COX4,9 µM
same,lowest phenotypically active concentration,HepG2-GM130-SQSTM1,9 µM
same,lowest phenotypically active concentration,HepG2-TP53BP1-CLTA,9 µM
same,lowest phenotypically active concentration,HepG2-TUBA1B-RELA,9 µM
same,lowest phenotypically active concentration,WPMY1-TP53BP1-CLTA,9 µM
Cc1c[nH]c2ncnc(-c3ccc(NC(=O)N(CCO)c4ccccc4)cc3)c12,lowest phenotypically active concentration,WPMY1-TUBA1B-RELA,9 µM
CC(C)(C)c1ccc(S(=O)(=O)/C=C/C#N)cc1,lowest phenotypically active concentration,HepG2-GM130-SQSTM1,9 µM
same,lowest phenotypically active concentration,HepG2-TUBA1B-RELA,9 µM
same,lowest phenotypically active concentration,WPMY1-CANX-COX4,9 µM
same,lowest phenotypically active concentration,WPMY1-TP53BP1-CLTA,9 µM
"Nc1ncnc2c1nc(Br)n2[C@@H]1O[C@@H]2COP(=O)(O)O[C@H]2[C@H]1O [8-Bromo-cAMP, sodium salt]",lowest phenotypically active concentration,WPMY1-CANX-COX4,9 µM
COC(=O)C1=CO[C@@H](C)[C@H]2CN3CCc4c([nH]c5ccccc45)[C@@H]3C[C@H]12 [Ajmalicine hydrochloride],lowest phenotypically active concentration,A549-CANX-COX4,9 µM
same,lowest phenotypically active concentration,HepG2-CANX-COX4,9 µM
same,lowest phenotypically active concentration,HepG2-TP53BP1-CLTA,9 µM
same,lowest phenotypically active concentration,WPMY1-CANX-COX4,9 µM
Cc1cc(C(C)Nc2ccccc2)c2nc(N3CCOCC3)cc(=O)n2c1 (stereo not given),lowest phenotypically active concentration,WPMY1-CANX-COX4,9 µM
COc1cc(C)c(/C=C/C(C)=C/C=C/C(C)=C/C(=O)O)c(C)c1C [acitretin],lowest phenotypically active concentration,WPMY1-CANX-COX4,9 µM
O=c1cc(N2CCOCC2)oc2c(-c3ccccc3)cccc12,lowest phenotypically active concentration,A549-TP53BP1-CLTA,9 µM
same,lowest phenotypically active concentration,HepG2-GM130-SQSTM1,9 µM
same,lowest phenotypically active concentration,HepG2-TP53BP1-CLTA,9 µM
same,lowest phenotypically active concentration,HepG2-TUBA1B-RELA,9 µM
same,lowest phenotypically active concentration,WPMY1-ACTB-RAB5A,9 µM
same,lowest phenotypically active concentration,WPMY1-CANX-COX4,9 µM
same,lowest phenotypically active concentration,WPMY1-TP53BP1-CLTA,9 µM

# From the supplement of paper PMC7411054
